Experimental findings from PubChem BioAssay (NCI) are described below.

Each structure is given as a SMILES string. The panel holds about 79,000 compounds, 15% with a hit somewhere; the sample as a whole holds those more often. Values without a mark were called inactive. Active and inactive are the calls of the source. Rule as the data show it: active = growth inhibition above about 70%; inactive = the rest. Where a SMILES comes first, the peptide text is derived from it.

One experiment can be described thus: NCI Yeast Anticancer Drug Screen. Data for the bub3 strain (AID 167). Conditions: S. cerevisiae bub3 mutant strain, at 50.0 µM, stronger effect = higher value. The method, boiled down: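 Mutant yeast screening strain plus compound; vehicle-treated cultures serve as the 0% inhibition reference.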
As to `OCc1ccccc1C1CSCSC1`, the growth inhibition is -21.4%. On the same count and under the same terms, in the case of `Oc1cc(CN2CCOCCOCCOCCOCC2)c(O)cc1CN1CCOCCOCCOCCOCC1` it was -8.3%; in that of `O=C1C(CO)=C[C@@H](O)[C@H]2O[C@@H]12`, 15.9%; in that of `Cc1n[nH]c2ccccc2c1=O`, -23.6%. Same read-out and setting: in the case of `O=C(NCc1ccco1)Nc1ccccc1Cl` it was 4.25%. As for `CCC(O)C(CC)[N+](=O)[O-]` (centres undefined), the growth inhibition was -2.8%. The same measure, in the same setting: in the case of `CCOC(OCC)c1ccc(O)cc1` it was -2.2%; in that of `Cc1cc(=O)[nH]c(=O)n1CCCN(C)CCCn1c(C)cc(=O)[nH]c1=O`, -28.6%. Consider `OCC1OC(O)C(N=Cc2ccc3c(c2)OCO3)C(O)C1O` (centres undefined), for which the growth inhibition was -20.6%. For `O=C1CC(N2C(=O)C3C4CCC(O4)C3C2=O)C(=O)N1` (centres undefined), the growth inhibition was 7.95%. Still for that read-out and setting: in the case of `CC12CCCCC1CC(=O)/C(=C\O)C2` (centres undefined) it was -11.3%; in that of `COc1cc(C2CC(C)=C(C)CC2C(=O)O)cc(OC)c1OC` (centres undefined), 10.4%; in that of `O=C(Nc1ccc(Br)cc1)c1ccccc1`, 0.8%. Same read-out and setting: the figure for `CC(C/C=C(/C=O)C(C)CC(C)(C)C)CC(C)(C)C` (centres undefined) is 4.85%; for `CC(=O)OC(C(=O)N(c1ccccc1)c1ccccc1)c1ccccc1` (centres undefined) it is 7.35%.

Consider `O=C1NCCN(CCc2ccccc2)C1c1ccccc1` (centres undefined), for which the growth inhibition is 15%.

`N#CCCN(CCC#N)c1ccc(/C=C2/C=C(c3ccccc3)OC2=O)cc1`: the growth inhibition is -5.85%. Same read-out and setting: the figure for `CSCCC(N)C(=O)NC(CCSC)C(=O)O` (stereo not drawn) (H-Met-Met-OH; configuration not given here) is -8.95%. Still for that read-out and setting: the figure for `C=CC(C/C(C)=N/Nc1ccc([N+](=O)[O-])cc1[N+](=O)[O-])c1ccccc1` (centres undefined) is -19.6%; for `CC(=O)C1=C(C)N2C(=NC3=C(CCc4ccccc43)C2c2ccc(F)cc2)S1` (centres undefined) it is -21.8%. In the case of `CCn1cc(C(=O)O)c(=O)c2ccc(-c3cn[nH]c3C)nc21`, the growth inhibition was 12.2%. Still for that read-out and setting: in the case of `COc1ccc2c(c1)C1Oc3ccccc3CC1(O)CO2` (centres undefined) it was -6.3%; in that of `COc1ccc(SSc2ccc(OC)cc2)cc1`, 6.2%. As for `CC(C)(O)C(F)(F)F`, the growth inhibition is -3.4%.

Another experiment can be described thus: NCI Yeast Anticancer Drug Screen. Data for the mlh1 rad18 strain (AID 175). To be noted: S. cerevisiae mlh1 rad18 strain growth inhibition; at 50.0 µM; stronger effect = higher value. The method, boiled down:
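Test agents were incubated with a yeast strain of defined genotype (DNA damage repair defect). Inhibition of growth was derived by comparison with vehicle-exposed cultures.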
With `Cc1cc(=O)n(-c2ccccc2)c(=O)n1-c1nc2ccccc2[nH]1`, the growth inhibition is 32%. On the same count and under the same terms, the figure for `C=CCc1cc(C(=O)C(=O)c2cc(CC=C)c(OC(C)=O)c(OC)c2)cc(OC)c1OC(C)=O` is 8.25%; for `Clc1ccc2c(c1)Cc1ccccc1-2` it is 22.2%. Still for that read-out and setting: the figure for `CC(=O)c1cccc(NC(=O)/C(=N\NC(=S)NN)C2C(=O)Nc3ccccc3S2=O)c1` (centres undefined) is -10.5%. Still for that read-out and setting: in the case of `COC(=O)CCN(CCC(=O)OC)C1CC1` it was -20.4%; in that of `CCOC(=O)/C(C#N)=C/NCC1CC1`, -22.6%.

As for `O=c1[nH]c(=O)n(C2CC(O)C(CO)O2)cc1C#Cc1ccc(C(F)(F)F)cc1` (centres undefined), the growth inhibition is -13.7%. The same measure, in the same setting: the figure for `Cc1ccc(C2(c3ccccc3)c3ccccc3C(=O)N2c2ccccc2)cc1` (centres undefined) is 96.9% (active); for `Cc1ccc2c(c1)C(c1ccccc1)(c1ccccc1)OC2=O` it is 20.4%. `COc1ccc(C2S/C(=C\c3cccc([N+](=O)[O-])c3)C(=O)N2NC(=O)Cc2ccccc2)cc1` (centres undefined): the growth inhibition was 12.4%. Still for that read-out and setting: the figure for `CSC(=O)/C=C1\SS/C(=C\C(=O)SC)S1` is -16.1%; for `CCCCCCCCCCCCCCCCCC(=O)N/N=C/c1ccccc1OC` it is 28.1%; for `N=c1c2ncn(C3OC(COP(=O)(O)O)C(O)C3O)c2ncn1O` (centres undefined) it is 1.15%.

With `CCOc1ccc(NC(=O)CCc2nnc(SC)o2)cc1`, the growth inhibition was 23.2%. On the same count and under the same terms, in the case of `COc1ccc(N(C)C(=S)c2ccccc2)cc1` it was -10.9%; in that of `COc1ccc(C(=O)c2ccccc2)c(OC(=O)Nc2ccc(Cl)cc2)c1`, 16.6%. On the same count and under the same terms, the figure for `OCc1ccccc1C1CSCSC1` is -12.2%; for `Oc1cc(CN2CCOCCOCCOCCOCC2)c(O)cc1CN1CCOCCOCCOCCOCC1` it is -14.1%. Same read-out and setting: the figure for `O=C1C(CO)=C[C@@H](O)[C@H]2O[C@@H]12` is 17.4%; for `Cc1n[nH]c2ccccc2c1=O` it is -9.95%. Take `O=C(NCc1ccco1)Nc1ccccc1Cl`: the growth inhibition was -11%. On the same count and under the same terms, the figure for `CCC(O)C(CC)[N+](=O)[O-]` (centres undefined) is 5.5%; for `CCOC(OCC)c1ccc(O)cc1` it is 12.1%; for `Cc1cc(=O)[nH]c(=O)n1CCCN(C)CCCn1c(C)cc(=O)[nH]c1=O` it is -3.95%. In the case of `OCC1OC(O)C(N=Cc2ccc3c(c2)OCO3)C(O)C1O` (centres undefined), the growth inhibition is -19.9%.

As to `O=C1CC(N2C(=O)C3C4CCC(O4)C3C2=O)C(=O)N1` (centres undefined), the growth inhibition was 6.45%.

As to `CC12CCCCC1CC(=O)/C(=C\O)C2` (centres undefined), the growth inhibition is 14%. Still for that read-out and setting: the figure for `COc1cc(C2CC(C)=C(C)CC2C(=O)O)cc(OC)c1OC` (centres undefined) is 19.8%; for `O=C(Nc1ccc(Br)cc1)c1ccccc1` it is 22.1%; for `CC(C/C=C(/C=O)C(C)CC(C)(C)C)CC(C)(C)C` (centres undefined) it is 61.8%.

With `CC(=O)OC(C(=O)N(c1ccccc1)c1ccccc1)c1ccccc1` (centres undefined), the growth inhibition is 16.1%.

On to `O=C1NCCN(CCc2ccccc2)C1c1ccccc1` (centres undefined), for which the growth inhibition is -6.05%. For the molecule `N#CCCN(CCC#N)c1ccc(/C=C2/C=C(c3ccccc3)OC2=O)cc1`, the growth inhibition was 11.3%. On the same count and under the same terms, the figure for `CSCCC(N)C(=O)NC(CCSC)C(=O)O` (stereo not drawn) (H-Met-Met-OH; configuration not given here) is -5.7%; for `C=CC(C/C(C)=N/Nc1ccc([N+](=O)[O-])cc1[N+](=O)[O-])c1ccccc1` (centres undefined) it is -8%. Same read-out and setting: in the case of `CC(=O)C1=C(C)N2C(=NC3=C(CCc4ccccc43)C2c2ccc(F)cc2)S1` (centres undefined) it was -9.8%. The same measure, in the same setting: the figure for `CCn1cc(C(=O)O)c(=O)c2ccc(-c3cn[nH]c3C)nc21` is 29.9%. Take `COc1ccc2c(c1)C1Oc3ccccc3CC1(O)CO2` (centres undefined): the growth inhibition was 51.5%. In the case of `COc1ccc(SSc2ccc(OC)cc2)cc1`, the growth inhibition is 18.8%. `CC(C)(O)C(F)(F)F`: the growth inhibition is 25.5%.
